Screening results (PubChem BioAssay)
Shiga toxin inh: inhibitors of Shiga toxin in Vero cells; Vero cells, Shiga toxin protein synthesis inhibition reporter; inhibition, % at 38.7 µM; 290,000 tested, 9.2% active; AID 2315; in the data active = inhibition mostly above about 28%, no sharp cut-off; inactive = mostly below about 43%; also: 0% is about no effect
HCV inh: blocks hepatitis C virus | Huh7.5.1 HCVcc-Cre infection, luciferase reporter, 44 h | Potency, µM (series often up to 41.8 µM), inactives show at the top dose activity change, negative = inhibition, actives largely listed as inhibitors | 340,000 tested, 3.4% active | AID 651820; also: potency is read from the fitted curve at half-maximal effect; % is scaled to controls: 0 for no effect and ±100 for the full control effect
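Cells (1,000/well) were plated 4 h before compound, then infected with HCVcc-Cre virus (~0.5 moi). After 44 h further culture, infection was read as luciferase luminescence following a 15 min substrate incubation at room temperature.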
Pf growth 96h: P. falciparum growth inhibition at 96 hours; 320,000 tested, 6.9% active; Potency, µM (doses to about 28.7 µM), for inactives: top-dose activity change, negative = inhibition, usual class: inhibitors; AID 504834; P. falciparum luciferase reporter growth, 96 h; also: potency is read from the fitted curve at half-maximal effect; % is scaled to controls: 0 for no effect and ±100 for the full control effect
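P. falciparum expressing integrated firefly luciferase grown in erythrocytes (2% hematocrit, 0.05% parasitemia final) with compounds for 96 hours at 37 C, 5% CO2. Growth inhibition read as loss of luminescence after adding luciferase detection reagent.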
Cycloheximide cs: counter-screen for Shiga toxin inhibitors: cycloheximide protein synthesis inhibition; cell reporter, cycloheximide protein synthesis inhibition counterscreen; max response, %; 300,000 tested, 12% active; in the data active = max response mostly above about 13%, no sharp cut-off; inactive = mostly below about 14%; also: read at 38.3 µM for the half of the compounds with a filed dose; 0% is about no effect
Pf growth 48h: inhibits P. falciparum growth in the first generation, 48 h. P. falciparum luciferase growth in erythrocytes, 48 h. Potency, µM (top dose mostly 28.7 µM), inactives show at the highest dose activity change, negative = inhibition, actives largely listed as inhibitors. 310,000 tested, 5.9% active; also: potency is read from the fitted curve at half-maximal effect; % is scaled to controls: 0 for no effect and ±100 for the full control effect
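Erythrocytes infected with P. falciparum carrying an integrated firefly luciferase reporter (2% hematocrit, 0.1% parasitemia final) were exposed to compounds in RPMI 1640 with 0.5% Albumax at 37 C, 5% CO2. Growth inhibition was scored as reduced luminescence.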
HCMV inh: blocks human cytomegalovirus replication | HFF cells, HCMV-luciferase reporter, 72 h; active compounds read low | activity change, negative = inhibition, % at 57.5 µM | 410,000 tested, 4.5% active | AID 1259415; in the data active = activity change below about -60%; inconclusive = no clear call, values can overlap the other calls; inactive = above about -39%; also: % is scaled to controls: 0 for no effect and ±100 for the full control effect
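Compounds were evaluated in HFFs infected with an HCMV luciferase reporter virus (MOI 1 PFU/cell). Luciferase in lysates collected 72 h post infection served as the replication measure.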
* hit, by the source's call; ? = inconclusive; / = no result shown; ! = a repeat was not active; [ ] = another dose, or the depositor's remark. Most compounds without a hit are left out; they make up all but 21% or so of the library. Unless noted, calls follow the shape of the dose curve; as a rule, active = well fitted inhibition curve with a large enough effect; inconclusive = small, poorly fitted or top-dose-only effect, or another doubt; inactive = no such curve, though single readings can be large or run the other way.

SMILES | Shiga toxin inh | HCV inh | Pf growth 96h | Cycloheximide cs | Pf growth 48h | HCMV inh
Cc1csc(-c2cnn(-c3ccccc3)c2NC(=O)c2cccc(C(F)(F)F)c2)n1 | -3 | ? | 10µM* | -4 | / | 3
COCCNC(=O)NC(=O)CN1CCN(C(c2ccccc2)c2ccccc2)CC1 | 18 | -27% | ? | -3 | ? | -34
O=C(c1ccc2ncsc2c1)N1CCCCC1 | -20 | 0% | -12% | 2 | 15% | 5
O=C(NC1CCCCC1)c1ccccc1NC(=S)NC(=O)C1CC1 | 4 | -8% | 1% | -1 | -23% | -5
O=C(Nc1ncc(Cc2ccccc2Cl)s1)C1CCCO1 (centres undefined) | 49* | 2% | ? | 54* | 408% | 70
COc1ccc(CNC(=O)c2cc3c(C)nc4ccccc4c3o2)c(OC)c1 | -13 | 3.2µM* | -16% | -8 | / | /
Oc1ccc(-c2cnns2)c(O)c1 | -4 | ? | 12µM* | -2 | 10µM* | ?
COc1cc(NC(=O)COC(=O)/C=C/c2ccc(Cl)cc2Cl)cc(OC)c1 | -2 | 4% | 0% | -2 | 6% | -13
CC(C)C[C@H]1C(=O)N2CCCC2[C@]2(O)O[C@](NC(=O)[C@@H]3C=C4c5cccc6[nH]cc(c56)CC4N(C)C3)(C(C)C)C(=O)N12 (some centres undefined) | -9 | ? | 2.3µM* | -1 | 2.6µM* | /
CC(=O)/C(=N/Nc1ccccc1[N+](=O)[O-])N1CCCc2ccccc21 | 21 | ? | ? | 9 | ? | 1
CN1/C(=C\C(=O)Nc2ccc(Cl)cc2)C(C)(C)c2ccccc21 | 11 | -24% | 6% | 1 | 3% | ?
Cc1ccc(NC(=O)c2cccc(NC(=O)/C=C/c3ccco3)c2)cc1C | 137* | ? | ? | 57* | -23% | -28
CC(C)c1ccc(NC(=O)NCc2cccnc2)cc1 | 40 | 6% | 51% | 12* | 2% | -8
COC(=O)[C@H](Cc1ccccc1)NC(=O)N(C)Cc1ccccc1 | 27 | 16% | -11% | 18* | 12% | 11
COc1cc(NC(=O)c2csc(N)n2)cc(C(=O)Nc2cccc(C(F)(F)F)c2)c1 | 21 | ? | ? | 7 | 12µM* | -67*!
CCN1CCCC1CNC(=O)c1cc2c(C)nc3ccccc3c2o1 (centres undefined) | 21 | ? | ? | 3 | 9.3µM* | -16
Oc1ccc(C=Nc2cccc3ncccc23)c(O)c1 | 2 | ? | ? | 1 | -5% | -15
CC(C)(CO)[C@@H](O)C(=O)NCCC(=O)NCCSSCCNC(=O)CCNC(=O)[C@H](O)C(C)(C)CO | / | / | 14% | / | 14% | -3
Cc1cccc2nc(CNC(=O)CC3C(=O)NCCN3Cc3cccc(F)c3)cn12 (centres undefined) | -8 | ? | 45% | -6 | 16% | 0
COc1ccc(S(=O)(=O)N(CC(=O)Nc2cc(C)cc(C)c2)c2ccc(Cl)cc2)cc1 | / | / | / | / | / | -32
COC(=O)C(c1ccccc1)(c1cn(C)c2ccccc12)C(Nc1ccc(Cl)cc1)c1ccccc1 (centres undefined) | / | / | / | / | / | -27
O=c1c2ccccc2nc(N2CCCC2)n1-c1ccc(Cl)cc1 | -10 | ? | 27% | -1 | 2% | -63*
CCCc1cc(=O)oc2cc(C)cc(OC(=O)c3ccco3)c12 | -4 | ? | 2% | 1 | ? | -22
O=C(O)C1=CC2c3ccccc3C1c1ccccc12 | -14 | 29% | 10µM* | -2 | 6% | -35
O=C(NCc1cccnc1)Nc1ccc(Cl)c(Cl)c1 | 59* | -11% | 22% | 26* | 24% | 72
SMILES | Shiga toxin inh | HCV inh | Pf growth 96h | Cycloheximide cs | Pf growth 48h | HCMV inh
COc1ccc(S(=O)(=O)N(CC(=O)Nc2cccnc2)c2ccc(Cl)cc2)cc1 | / | / | / | / | / | -104*
Cc1ccc(-c2n[nH]c(=O)c3ccccc23)cc1S(=O)(=O)NCC1CCCO1 (centres undefined) | 4 | -17% | ? | -6 | -10% | -5
CCCC[C@H]1CCCO[C@@](C(=O)NCCN2CCOCC2)(C(F)(F)F)C1 | 6 | / | / | 3 | / | /
COc1cc(C(=O)NC(=S)Nc2nccs2)cc(OC)c1OC | 20 | ? | ? | 9 | 0% | -13
CC(=O)Nc1ncc(Cc2cccc(Cl)c2)s1 | 23 | -17% | 20% | 2 | -2% | -33
CN(c1ccccc1)S(=O)(=O)c1cccc(NC(=O)CSc2nncs2)c1 | -3 | ? | ? | -2 | -15% | -30
CC(C)(CNC(=O)c1sc2cc(F)ccc2c1Cl)N1CCOCC1 | 24 | 11µM* | ? | 10 | -14% | ?
Oc1cc(NCCc2cccnc2)cc2cccnc12 | / | / | 8.3µM* | / | 12µM* | -74*
COc1ccccc1OCC(=O)Nc1ccc2c(c1)OCCO2 | 78* | -5% | 16% | 30* | 119% | 115
Cc1nnc(SCC(=O)N(C)C2CCCCC2)s1 | 34 | 15% | -3% | 11* | 46% | 18
CCOCCCN(C(=O)CNC(=O)c1ccco1)C(C(=O)NC1CCCC1)c1cccc(OC)c1 (centres undefined) | 1 | 5% | ? | -2 | -8% | -16
Cc1ccc(N2CC(NC(=O)c3cccs3)CC2=O)cc1 (centres undefined) | / | / | / | / | / | -22
Cc1cc(C(=O)CSc2nnc(C3COc4ccccc4O3)n2C)c(C)n1-c1ccc(F)cc1 (centres undefined) | 8 | -14% | ? | 3 | -17% | 9
S=C(Nc1ccc(Cl)cc1)NC1CC2CCCC(C1)N2C1CCCC1 (centres undefined) | 29 | ? | 12µM* | -1 | 10µM* | -3
